Experimental data: the supplement of paper PMC10849652
Targets with a hit are over-represented here; the source holds about 8,800 in all. About 0.5% of all pairs of compound and target were hits.

Tests used:
Assay in all cases: log2 fold change, soluble protein after heating vs DMSO (PISA); higher = thermal stabilisation; K562 lysate, 10 uM; active = over 0.2 and 3.5 SD of the protein, either way, in both replicates (recomputed)
[1] = compound: C#Cc1cccc(Nc2ncnc3cc(OCCOC)c(OCCOC)cc23)c1 [erlotinib]
Method in brief: (§1)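 Values give the log-two fold change in thermal stability against solvent controls, from duplicates. Crude K562 extract at 1 mg/mL protein, made by dounce homogenisation in PBS pH 7.4 with 1 mM MgCl2, was treated with 10 μM compound for 30 min. After 3 min heating across 48°C-58°C, aliquots were pooled, adjusted to 0.5% NP-40 at 4°C and centrifuged at 21,000xg for 90 min. The supernatant was measured by TMTpro 16plex LC-MS/MS with channel sums equalised.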

[2] = compound: C/C(=N\NC(=O)C1=CC(=CC=C1)S(=O)(=O)N2CCOCC2)/C3=C(C=CC(=C3)Cl)O
Method in brief: as §1

[3] = compound: C1=CC(=CC=C1C2=NC3=C(N2)C=C(C=C3)C(=O)N)OC4=CC=C(C=C4)Cl
Method in brief: as §1

[4] = compound: C1=CC2=C(C=CC(=C2)/C=C\3/C(=O)NC(=NCC4=CC=CS4)S3)N=C1
Method in brief: as §1

[5] = compound: C1=CC2=NC=CN=C2C=C1/C=C/3\C(=O)NC(=O)S3
Method in brief: as §1

[6] = compound: C1=CC=C(C=C1)C2=NC(=C(N2)C3=CC=NC=C3)C4=CC(=C(C=C4)Cl)O
Method in brief: as §1

[7] = compound: C1=CC=C2C(=C1)C3=NNC4=CC=CC(=C43)C2=O
Method in brief: as §1

[8] = compound: C1CCN(C1)C(=O)NC2=CC=CC(=C2)NC3=NC=C(C(=N3)NCCC4=CN=CN4)Br
Method in brief: as §1

[9] = compound: C1CN(CCC1(CC2=CC=C(C=C2)Cl)N)C3=NC=NC4=C3C=CN4
Method in brief: as §1

[10] = compound: C1COCCN1CCN2C3=CC=CC=C3N=C2NC(=O)C4=CC(=CC=C4)[N+](=O)[O-] [IRAK-1-4 Inhibitor I]
Method in brief: as §1

[11] = compound: C=CC(=O)N1CCC[C@@H](n2nc(-c3ccc(Oc4ccccc4)cc3)c3c(N)ncnc32)C1 [ibrutinib]
Method in brief: as §1

[12] = compound: CC(=O)c1cnc2ccc(-c3cc(Cl)c(O)c(Cl)c3)nc2c1N[C@H]1CC[C@H](CN(C)C)CC1
Method in brief: as §1

[13] = compound: CC(C)(C)Cn1c(N)nc2ccc(-c3[nH]c(C(C)(C)C)nc3-c3ccc(F)cc3)nc21 [ralimetinib]
Method in brief: as §1

[14] = compound: CC(C)(O)CC(=O)NCCn1ccc2ncnc(Nc3ccc(Oc4cccc(C(F)(F)F)c4)c(Cl)c3)c21
Method in brief: as §1

[15] = compound: CC(C)C1=C2N=C(C=C(N2N=C1)NCC3=CC=CC=C3)NCCCCCCN
Method in brief: as §1

[16] = compound: CC1=C(C(CC(=O)N1)C2=CC=C(C=C2)C(F)(F)F)C(=O)NC3=C(C=C4C(=C3)C=NN4)F
Method in brief: as §1

[17] = compound: CC1=C(C2=C(C=C1)C(=O)C3=CC=CC=C3N2CCCN)C
Method in brief: as §1

[18] = compound: CC1=C(C=C(C=C1)NC(=O)C2=CC(=CC=C2)C(C)(C)C#N)NC3=CC4=C(C=C3)N=CN(C4=O)C
Method in brief: as §1

[19] = compound: CC1=C(C=C(C=C1)NC(=O)C2=CC(=CC=C2)N(C)C)NC(=O)C3=CC=C(C=C3)O
Method in brief: as §1

[20] = compound: CC1=CC=C(C=C1)SC2=C3C=C(SC3=CN=C2)C(=O)N
Method in brief: as §1

Measured: log2 fold change

CCNYL1 (UniProt Q8N7R7)
Chain of UniProt Q8N7R7 (Q8N7R7 whole entry, looked up): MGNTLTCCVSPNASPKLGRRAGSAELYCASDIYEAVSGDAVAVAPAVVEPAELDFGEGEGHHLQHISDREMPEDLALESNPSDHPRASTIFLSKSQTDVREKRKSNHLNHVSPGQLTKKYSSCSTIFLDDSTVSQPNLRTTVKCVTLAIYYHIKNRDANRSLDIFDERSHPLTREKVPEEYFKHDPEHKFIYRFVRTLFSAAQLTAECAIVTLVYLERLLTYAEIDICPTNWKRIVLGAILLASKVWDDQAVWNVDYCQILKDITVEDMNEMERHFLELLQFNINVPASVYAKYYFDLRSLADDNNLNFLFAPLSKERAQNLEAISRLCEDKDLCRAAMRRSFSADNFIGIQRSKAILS
inactive: [1] 0.026 | [2] -0.101 | [3] 0.084 | [4] 0.06 | [5] -0.04 | [6] -0.042 | [7] -0.002 | [8] -0.051 | [9] 0.049 | [10] 0.026 | [11] 0.047 | [12] 0.007 | [13] 0.019 | [14] -0.032 | [15] 0.012 | [16] 0.027 | [17] -0.023 | [18] 0.028 | [19] -0.027 | [20] -0.006

C19orf54 (UniProt Q5BKX5)
Chain of UniProt Q5BKX5 (Q5BKX5 whole entry, looked up): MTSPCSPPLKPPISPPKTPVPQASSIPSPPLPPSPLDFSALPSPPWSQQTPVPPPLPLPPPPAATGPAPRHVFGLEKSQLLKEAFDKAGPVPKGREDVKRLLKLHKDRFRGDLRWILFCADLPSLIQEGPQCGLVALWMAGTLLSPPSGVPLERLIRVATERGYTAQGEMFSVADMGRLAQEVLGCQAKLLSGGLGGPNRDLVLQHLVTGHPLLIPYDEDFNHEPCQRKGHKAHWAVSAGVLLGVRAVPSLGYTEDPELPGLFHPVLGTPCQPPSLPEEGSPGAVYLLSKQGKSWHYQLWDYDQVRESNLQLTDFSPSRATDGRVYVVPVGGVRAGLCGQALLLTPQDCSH
inactive: [1] -0.012 | [2] 0.042 | [3] 0.035 | [4] -0.025 | [5] 0.019 | [6] -0.004 | [7] 0.022 | [8] -0.012 | [9] -0.012 | [10] 0.054 | [11] 0.041 | [12] 0.003 | [13] -0.018 | [14] -0.055 | [15] 0.028 | [16] 0.012 | [17] 0.06 | [18] -0.041 | [19] 0.013 | [20] 0.063

CHD5 (UniProt Q8TDI0)
Chain of UniProt Q8TDI0 (Q8TDI0 whole entry, looked up): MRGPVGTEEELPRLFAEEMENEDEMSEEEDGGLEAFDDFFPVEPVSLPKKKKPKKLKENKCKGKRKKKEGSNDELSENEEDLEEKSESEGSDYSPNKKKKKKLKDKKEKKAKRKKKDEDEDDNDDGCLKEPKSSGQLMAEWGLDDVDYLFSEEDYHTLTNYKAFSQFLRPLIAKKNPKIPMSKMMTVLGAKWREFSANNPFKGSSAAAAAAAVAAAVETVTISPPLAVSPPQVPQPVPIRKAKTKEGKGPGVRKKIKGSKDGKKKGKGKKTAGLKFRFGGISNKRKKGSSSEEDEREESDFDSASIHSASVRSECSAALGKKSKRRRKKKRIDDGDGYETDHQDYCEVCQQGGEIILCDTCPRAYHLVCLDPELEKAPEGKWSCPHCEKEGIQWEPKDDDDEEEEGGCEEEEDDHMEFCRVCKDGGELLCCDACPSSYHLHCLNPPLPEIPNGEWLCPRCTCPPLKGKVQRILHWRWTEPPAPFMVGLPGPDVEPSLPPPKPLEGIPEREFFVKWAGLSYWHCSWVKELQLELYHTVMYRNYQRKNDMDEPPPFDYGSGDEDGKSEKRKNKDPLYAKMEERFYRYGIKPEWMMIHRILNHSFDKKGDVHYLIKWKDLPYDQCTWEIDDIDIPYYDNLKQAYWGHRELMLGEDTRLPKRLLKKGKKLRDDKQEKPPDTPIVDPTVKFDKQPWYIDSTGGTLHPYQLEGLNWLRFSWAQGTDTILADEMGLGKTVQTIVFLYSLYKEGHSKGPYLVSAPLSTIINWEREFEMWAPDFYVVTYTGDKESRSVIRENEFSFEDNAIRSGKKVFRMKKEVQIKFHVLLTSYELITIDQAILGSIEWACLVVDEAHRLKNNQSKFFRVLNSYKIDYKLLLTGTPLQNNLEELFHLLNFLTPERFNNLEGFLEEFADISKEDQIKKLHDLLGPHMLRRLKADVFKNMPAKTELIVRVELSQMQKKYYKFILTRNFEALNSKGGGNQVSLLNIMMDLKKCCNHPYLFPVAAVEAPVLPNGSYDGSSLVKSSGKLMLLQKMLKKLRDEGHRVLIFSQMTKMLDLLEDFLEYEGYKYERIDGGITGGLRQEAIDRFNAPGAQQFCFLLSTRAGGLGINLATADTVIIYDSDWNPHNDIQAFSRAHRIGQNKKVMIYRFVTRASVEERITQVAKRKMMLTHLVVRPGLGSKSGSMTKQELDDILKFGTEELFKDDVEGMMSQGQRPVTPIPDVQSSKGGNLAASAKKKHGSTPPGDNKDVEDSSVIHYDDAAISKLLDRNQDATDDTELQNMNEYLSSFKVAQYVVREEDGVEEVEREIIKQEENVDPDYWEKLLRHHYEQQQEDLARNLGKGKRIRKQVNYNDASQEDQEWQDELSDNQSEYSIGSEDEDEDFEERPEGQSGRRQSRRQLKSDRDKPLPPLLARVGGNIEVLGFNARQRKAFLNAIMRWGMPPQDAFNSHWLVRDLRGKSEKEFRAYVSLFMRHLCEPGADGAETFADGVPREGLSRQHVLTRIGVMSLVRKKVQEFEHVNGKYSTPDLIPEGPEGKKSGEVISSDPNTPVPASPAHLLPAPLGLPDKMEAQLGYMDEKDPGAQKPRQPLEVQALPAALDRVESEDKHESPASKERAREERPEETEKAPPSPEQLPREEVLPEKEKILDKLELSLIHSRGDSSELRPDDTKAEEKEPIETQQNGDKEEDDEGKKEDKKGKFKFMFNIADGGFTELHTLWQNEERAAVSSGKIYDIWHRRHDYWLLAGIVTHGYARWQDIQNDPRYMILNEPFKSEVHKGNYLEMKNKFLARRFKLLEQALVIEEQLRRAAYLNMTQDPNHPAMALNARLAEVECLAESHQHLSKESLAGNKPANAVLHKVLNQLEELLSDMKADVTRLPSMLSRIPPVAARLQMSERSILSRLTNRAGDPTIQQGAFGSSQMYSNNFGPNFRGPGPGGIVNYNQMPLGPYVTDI
inactive: [1] 0.008 | [2] -0.004 | [3] -0.031 | [4] 0.056 | [5] -0.035 | [6] 0.043 | [7] -0.072 | [8] 0.058 | [9] -0.003 | [10] -0.016 | [11] -0.063 | [12] 0.015 | [13] 0 | [14] 0.005 | [15] -0.011 | [16] 0.026 | [17] -0.026 | [18] -0.005 | [19] 0.029 | [20] 0.01

CAPNS1 (UniProt P04632)
Chain of UniProt P04632 (P04632 whole entry, looked up): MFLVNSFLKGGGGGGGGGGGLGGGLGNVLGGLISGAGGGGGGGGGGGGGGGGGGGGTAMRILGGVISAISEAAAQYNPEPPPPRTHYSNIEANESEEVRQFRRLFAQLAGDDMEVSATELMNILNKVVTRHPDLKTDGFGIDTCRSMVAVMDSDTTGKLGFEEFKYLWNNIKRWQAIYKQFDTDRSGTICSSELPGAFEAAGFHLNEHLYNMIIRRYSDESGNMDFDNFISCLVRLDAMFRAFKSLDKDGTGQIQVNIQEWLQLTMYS
inactive: [1] -0.066 | [2] 0.001 | [3] -0.023 | [4] 0.025 | [5] 0.006 | [6] -0.008 | [7] 0.082 | [8] -0.007 | [9] -0.039 | [10] -0.005 | [11] 0.076 | [12] 0.002 | [13] 0.035 | [14] -0.007 | [15] -0.015 | [16] 0.006 | [17] 0.053 | [18] 0 | [19] -0.025 | [20] 0.01
